Assay results: ChEMBL document CHEMBL3988442, “University of Dundee, Small-Polar-MMV Screening Library” (2021)
Hit rate of the full screen: of about 53,000 compounds, about 900 (1.7%) showed an effect of 50% or more. The full list was thinned out, with strong results kept by preference.

tested on: Mycobacterium tuberculosis; assay: Cornell - Phenotypic assay to identify agents that inhibit growth of Mycobacterium tuberculosis; type: functional; parameters: scale not given: direction of the effect not stated beside the values; conditions: 10 mM as filed; unlikely as a test dose

Going from `O=C(N1CCOCC1)N1CCc2ncc(CN3CCCCC3)n2CC1.O=C(O)C(F)(F)F` to `O=C(O)C(F)(F)F.O=C(O)C(F)(F)F.c1nc(CN2CCC3(CC2)COCCN3CC2CC2)c[nH]1`, the “Percent Effect” value falls from 15.78% to 14.15%.

Compared with `COCCCN(Cc1ccccn1)S(=O)(=O)c1ccc(OC)cc1`, `CCc1cccc(NC(=O)CNc2ccccc2OCCC(=O)OC)c1` is higher in “Percent Effect” value: -5.527% for the first, 45.3% for the second.

Compared with `CC(C)(C)c1cc(NC(=O)NCCc2nnc3n2CCC3)c(C#N)s1`, `CCS(=O)(=O)N1CCc2ccc(NC(=O)Nc3cccc(C#N)c3)cc21` is higher in “Percent Effect” value: 18.93% for the first, 83.89% for the second.

First: Cc1noc(CCCC(=O)Nc2ncccc2Br)n1
Second: Cc1noc(CCCC(=O)NCCc2cc3ccccc3[nH]2)n1
The “Percent Effect” value of the first is lower: -30.93% for the first, 55.01% for the second.

Compared with `Cc1noc(CCCNC(=O)CNC(=O)c2cc3ccccc3[nH]2)n1`, `Cc1noc(C)c1CC(=O)N[C@@H]1CC[C@@H](Oc2ccccc2)[C@@H]1O` is higher in “Percent Effect” value: 17.25% for the first, 21.6% for the second.

Going from `CC(=O)N1CCC2(C1)c1ccccc1S(=O)(=O)N2Cc1ccccc1` (stereo not drawn) to `CCS(=O)(=O)N1CCc2ccc(NC(=O)Nc3ccccc3)cc21`, the “Percent Effect” value rises from -2.139% to 24.03%.

First: CCS(=O)(=O)N1CCc2ccc(NC(=O)Nc3cccc(C)c3)cc21
Second: CSCc1cccc(NC(=O)N2CCC(N3CC=CC3)C2)c1 (stereo not drawn)
The “Percent Effect” value of the first is higher: 35.62% for the first, -39.08% for the second.

Going from `O=C(CC1=CSC2=NCCCN12)N1CCCCCC1c1ccco1` (stereo not drawn) to `O=C(c1cc(-c2cccs2)on1)N1CCCCC1Cn1cccn1` (stereo not drawn), the “Percent Effect” value rises from -8.894% to 6.3%.

Going from `CC(=O)NCCNc1nc(-c2ccccn2)nc2c1c(C)nn2C` to `CCSCCNc1nc(-c2ccccn2)nc2c1c(C)nn2C`, the “Percent Effect” value rises from 12.46% to 51.67%.

Going from `Cc1nn(C)c2nc(-c3ccccn3)nc(NC[C@@H]3CCCO3)c12` to `Cc1nn(C)c2nc(-c3ccccn3)nc(NCCC3CCCN3C)c12` (stereo not drawn), the “Percent Effect” value falls from 21.74% to -44.58%.

Compared with `CSCC[C@@H](CO)Nc1nc(-c2ccccn2)nc2c1c(C)nn2C`, `Cc1nn(C)c2nc(-c3ccccn3)nc(NCCCOC(C)C)c12` is higher in “Percent Effect” value: 2.174% for the first, 64.07% for the second.

Compared with `Cc1nc(-c2cc(C(=O)NC(C)(C(=O)O)C(C)C)co2)cs1` (stereo not drawn), `Cc1nc(-c2cc(C(=O)O)co2)cs1` is higher in “Percent Effect” value: 45.67% for the first, 58.57% for the second.

Compared with `CNC(=O)c1coc(-c2csc(C)n2)c1`, `CC(=O)Nc1nc(C(=O)NCc2ccc(N3CCCC3)nc2)cs1` is lower in “Percent Effect” value: 11.85% for the first, -0.1463% for the second.

Going from `CCn1cc(CN2C[C@@H]3CCCN3C[C@H]2CCSC)c(C)n1` to `CC(C)Nc1cc(-c2c[nH]nc2C2CCN(C(=O)C3CC3)C2)ccn1` (stereo not drawn), the “Percent Effect” value rises from -15.91% to 31.29%.

Compared with `Cc1ccc2c(c1)C1(CCNCC1)CN2C(=O)CN(C)C.O=C(O)C(F)(F)F.O=C(O)C(F)(F)F`, `COCCN1C[C@@H]2[C@@H](OC)CCN(S(=O)(=O)c3cccnc3)[C@@H]2C1.O=C(O)C(F)(F)F.O=C(O)C(F)(F)F` is higher in “Percent Effect” value: 0.8832% for the first, 21.64% for the second.

Going from `CCS(=O)(=O)Nc1ccn(Cc2ccc(F)cc2Cl)n1` to `Cn1ncc2c1NC(=O)CC2c1cc(Cl)ccc1F` (stereo not drawn), the “Percent Effect” value falls from 28.06% to 13.85%.

Compared with `Cn1ncc2c1NC(=O)CC2c1ccccc1Cl` (stereo not drawn), `Cn1ncc2c1NC(=O)CC2c1ccc(Cl)cc1Cl` (stereo not drawn) is higher in “Percent Effect” value: -9.252% for the first, 59.83% for the second.

Going from `Cc1cc(CS(=O)(=O)C(C)C(=O)N(C)c2ccccc2)on1` (stereo not drawn) to `CC(C)c1cc(C(=O)N[C@@H]2CC[C@@H](Oc3ccccc3)[C@@H]2O)on1`, the “Percent Effect” value rises from -17.42% to 75.51%.

Going from `CN(Cc1ccco1)[C@@H]1CN(C(=O)C2CCOCC2)C[C@@H]2CCCO[C@@H]21.O=C(O)C(F)(F)F` to `CC(C)CNc1cc(-c2c[nH]nc2C2CCN(C(=O)C3CC3)C2)ccn1` (stereo not drawn), the “Percent Effect” value rises from -2.901% to 30.66%.

Going from `NC(=O)C1CCCN(Cc2ccc(C(=O)Nc3cnns3)cc2)C1` (stereo not drawn) to `CC(C)Nc1cc(-c2c[nH]nc2C2CCN(C(=O)C3CCC3)C2)ccn1` (stereo not drawn), the “Percent Effect” value rises from 2.81% to 58.28%.

Going from `CCn1c(C)cc(C(=O)N2CCC(Nc3cccnn3)CC2)c1C` to `Cc1noc(C)c1CCC(=O)N[C@@H]1CC[C@@H](Oc2cccnc2)[C@@H]1O`, the “Percent Effect” value rises from 7.118% to 15.37%.

First: CCOCC(=O)N1CCc2nc(C)nc(NC(C)C)c2CC1
Second: Cc1n[nH]c(C)c1CCC(=O)N[C@@H]1CCC[C@@H](Oc2ccccc2)[C@@H]1O
The “Percent Effect” value of the first is higher: -12.05% for the first, -14.05% for the second.

Going from `Cc1noc(C)c1C(=O)N[C@@H]1CC[C@@H](Oc2ccccc2)[C@@H]1O` to `Cc1noc(C)c1C(=O)N[C@@H]1CCC[C@@H](Oc2ccccc2)[C@@H]1O`, the “Percent Effect” value rises from 21.33% to 50.47%.

First: COCC(NC(=O)c1cnc(-c2ccncc2)nc1)c1ccnn1C (stereo not drawn)
Second: Cc1csc(Nc2cc(C3CN(c4ccncn4)C3)nc(C)n2)n1
The “Percent Effect” value of the first is lower: 1.357% for the first, 23.54% for the second.
